A selection: hits, their analogues and other compounds. The true share with any hit is near 27%.
CYP2C9 activ: activators of human CYP2C9. P11712. recombinant CYP2C9, luciferin-H conversion, luminescence; stronger effect = higher value; factor 1 = untreated enzyme, 0 = blocked. activation factor at 5 µM. 96,000 tested, 1.4% active;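 active = activation factor of 2 or more for CYP2C9 at a 5 µM dose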
Target sequence (P11712 whole entry, looked up): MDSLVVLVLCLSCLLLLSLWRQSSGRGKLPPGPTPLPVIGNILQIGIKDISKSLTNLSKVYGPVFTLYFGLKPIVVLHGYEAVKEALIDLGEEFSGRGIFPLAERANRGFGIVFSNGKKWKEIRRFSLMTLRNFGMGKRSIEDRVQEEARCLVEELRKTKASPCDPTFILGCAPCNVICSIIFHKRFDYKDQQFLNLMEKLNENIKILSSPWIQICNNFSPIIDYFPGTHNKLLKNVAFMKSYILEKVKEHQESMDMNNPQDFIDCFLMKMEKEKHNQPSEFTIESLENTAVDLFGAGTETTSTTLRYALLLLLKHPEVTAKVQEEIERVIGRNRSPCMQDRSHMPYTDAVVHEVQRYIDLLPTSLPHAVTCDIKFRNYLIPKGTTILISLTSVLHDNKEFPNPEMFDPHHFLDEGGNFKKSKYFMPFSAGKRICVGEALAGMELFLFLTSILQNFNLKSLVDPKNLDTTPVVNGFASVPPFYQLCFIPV
CYP2C19 inh: blocks human cytochrome P450 2C19; inhibition, % at 5 µM; CYP2C19 Supersomes, luciferin-H EGE luminescence, 30 min; P33261; 96,000 tested, 21% active;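 active = CYP2C19 inhibition above a set limit at 5 µM in the primary screen, cut at about 50% in these data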
Cav32 inh: inhibitors of human Cav3.2 T-type calcium channel. O95180. Cav3.2-expressing cells, Fluo-4 calcium fluorescence FDSS; stronger effect = lower value. AID 449739. 100,000 tested, 4% active. B-score at 10 µM;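 active = single-dose well whose peak fluorescence ratio is a statistical outlier from its plate by either plate-standardised score or position-corrected B-score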
CYP2C19 act: activators of human cytochrome P450 2C19. P33261. recombinant CYP2C19, luciferin-H EGE luminescence; stronger effect = higher value; 0 = fully inhibited enzyme, 1 = untreated enzyme. activation factor at 5 µM. 96,000 tested, under 10 active;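 active = activation factor of at least 2 at 5 µM in the primary screen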
CYP2C9 inh: human CYP2C9 inhibition | P11712 | inhibition, % at 5 µM | 96,000 tested, 20% active | CYP2C9 Supersomes, luciferin-H conversion, luminescence;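 active = blocking of liver enzyme CYP2C9 beyond about 50% at 5 µM, limit read from the data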
Large screens that a line does not name were inactive.

O=C(Nc1cccc2ccccc12)/C(Cl)=C/c1ccccc1	CYP2C9 activ 3
CCOC(=O)CCC(=O)Nc1ccccc1C(N)=O	none
CCOC(=O)COc1c(OC)cc(Cl)cc1C1Nc2ccccc2C(=O)N1c1ccccc1 (stereo unspecified)	CYP2C19 inh 95, CYP2C9 inh 98
Cc1c(C(=O)NCCC2=CCCCC2)oc2ccc(S(=O)(=O)N3CCC4(CC3)OCCO4)cc12	Cav32 inh -5.6
COc1ccccc1C1(CC(=O)N2CCOCC2)CCOC(C(C)C)C1 (stereo unspecified)	none
CCOC(=O)c1ccc(CSc2nnc(-c3ccncc3)n2N)cc1	CYP2C19 inh 68 (no result: Cav32 inh)
CN(C)c1ccc(NC(=O)c2cccc(N3C(=O)C4C5C=CC(C5)C4C3=O)c2)cc1 (stereo unspecified)	none (no result: CYP2C9 activ, CYP2C19 inh, CYP2C19 act, CYP2C9 inh)
CCCCCCCCC(=O)Nc1cc(C)ccc1OC	none (no result: CYP2C9 activ, CYP2C19 inh, CYP2C19 act, CYP2C9 inh)
c1ccc(SCc2nc(-c3ccncc3)no2)cc1	CYP2C19 inh 96, CYP2C9 inh 83
CCOc1cc(C(=O)N2CCN(c3ccc(C(C)=O)cc3)CC2)cc(OCC)c1OCC	none
Cc1ccc(-c2nnnn2CS(=O)(=O)c2ccccc2)cc1	CYP2C19 inh 67.9
CCOc1ccc(CN2CCNC(=O)C2CC(=O)OC)cc1 (stereo unspecified)	none
CC(=O)Nc1ccc(S(=O)(=O)Oc2cccc(N3C(=O)C4CCCCC4C3=O)c2)cc1 (stereo unspecified)	CYP2C9 inh 75
Cc1nn(Cc2c(F)c(F)c(F)c(F)c2F)c(C)c1NC(=O)c1ccc(COc2ccccc2Cl)cc1	none
O=C(Cn1ncc2c(=O)oc3ccccc3c21)NCC1CCCO1 (stereo unspecified)	none
CCOc1ccc(-c2cc(N)n(S(=O)(=O)c3ccc(OC)cc3)n2)cc1	none
CC(C)N=c1cc2n(-c3ccc(Cl)cc3)c3ccccc3nc-2cc1Nc1ccc(Cl)cc1	Cav32 inh -3.9 (no result: CYP2C9 activ, CYP2C19 inh, CYP2C19 act, CYP2C9 inh)
Cc1cc(N(C(=O)c2ccco2)C(C(=O)NC2CCCCC2)c2ccccc2)ccc1-n1cnnn1 (stereo unspecified)	CYP2C19 inh 55.8, CYP2C9 inh 91.5
CCc1sc(NS(C)(=O)=O)nc1-c1ccccc1	none
CCc1nnc(NC(=O)CSc2nnc(Cc3ccccc3)n2-c2ccccc2)s1	Cav32 inh -4.5
CC(=O)N(CCC(Cc1ccccc1)c1ccc2c(c1)OCO2)Cc1ccc(Cl)cc1 (stereo unspecified)	CYP2C19 inh 76, Cav32 inh -3.1, CYP2C9 inh 75
COc1ccc(C(=O)NN)cc1COc1ccc(Br)cc1	CYP2C19 inh 96, CYP2C9 inh 50
Cc1ccc(NC(=S)NNC(=O)Cn2nc([N+](=O)[O-])cc2C)cc1	none
O=C(CSC1=Nc2ccccc2C2=NC(CC(=O)NC3CCCCC3)C(=O)N12)NCc1ccco1 (stereo unspecified)	none
N#CC1=C(N)OC2=C(C(=O)CCC2)C1Cc1ccccc1 (stereo unspecified)	none (no result: CYP2C9 activ, CYP2C19 inh, CYP2C19 act, CYP2C9 inh)
O=C1C2CC=C(Cl)CC2C(=O)N1CC1OCCc2ccccc21 (stereo unspecified)	CYP2C19 inh 74, CYP2C9 inh 55
COc1ccc(CCC(=O)NCCc2cn3c(C)csc3n2)cc1	CYP2C19 inh 53.0
Cc1cccnc1NC(=O)Nc1cccs1	CYP2C19 inh 50
COc1cc(NC(=O)c2nccnc2C(=O)O)cc(OC)c1	none
c1ccc2c(CCNc3ncnc4nc[nH]c34)c[nH]c2c1	CYP2C19 inh 82.7 (no result: Cav32 inh)
CCOC(=O)Cn1c(S(=O)(=O)Cc2ccccc2)nc2ccccc21	none
Cc1cccc(/C(N)=N/OC(=O)Cc2cccs2)c1	none
CN1C(=O)/C(=C2\SC(N3CCCCCC3)=NC2=O)c2ccccc21	CYP2C9 activ 2.7
CC(C)OC(=O)NCCOC(=O)Nc1ccc(Cl)c(Cl)c1	Cav32 inh -7 (no result: CYP2C9 activ, CYP2C19 inh, CYP2C19 act, CYP2C9 inh)
COc1ccc(Cl)cc1NC(=O)C(C)Sc1n[nH]c(N)n1 (stereo unspecified)	CYP2C9 activ 2.3 (no result: Cav32 inh)
CC(=O)OCc1c(C(F)(F)F)nn(C)c1Oc1cccc(C(F)(F)F)c1	CYP2C19 inh 74, Cav32 inh -4.2
CC(C)Nc1nc(NC(C)C)nc(N(C#N)CCOc2ccc(Cl)cc2Cl)n1	Cav32 inh -5 (no result: CYP2C9 activ, CYP2C19 inh, CYP2C19 act, CYP2C9 inh)
CC(NC(=O)c1ccccc1NS(C)(=O)=O)c1ccccc1 (stereo unspecified)	CYP2C19 inh 62, CYP2C9 inh 73
Cn1c(SCC(=O)c2ccccc2)nnc1-c1cccc(N)c1	CYP2C19 inh 95

Compound activity deposited in PubChem by several laboratories.
